# Laboratory results as given in PubChem BioAssay.
# For some assays here: Entries with a potency or affinity are not part of this list. Activity calls are given as the source filed them.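 Rule for the calls, unless noted: active = normalized viability below 100% at a tested concentration; inactive = the rest.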
# Key:
# [1] = chitosan synthesis blockers in C. neoformans – flow cytometry, Cibacron Brilliant Red staining (AID 1347148; call rule not given here;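 note: compound exposure lasted three days at 37 degrees C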); conditions: Cryptococcus neoformans chitosan, stronger effect = lower value; at 10 µM unless noted
# [2] = compounds altering circadian rhythm period length – cell-based, LOPAC library, luminescence reporter (AID 2774; call rule not given here;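 note: values are relative to mean of DMSO wells on each plate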); conditions: circadian reporter cells, at 7 µM, actives lie on both sides
# [3] = MELAS cybrid and Rieske KO viability enhancers – cell-based, MELAS cybrids, Rieske KO mouse fibroblasts, CellTiter-Glo, primary screen (AID 1508586;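 active = mean z-score across replicates of 1.96 or higher in either the MELAS or the Rieske mutant cell line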;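 note: z relative to plate mean and SD of compound and empty wells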); conditions: low glucose
# [4] = blockers of cellular phospholipid synthesis – cell-based, LOPAC library, screen 4, primary screen (AID 1347384; call rule not given here); conditions: animal cells, phospholipid biosynthesis inhibition screen; at 10 µM
# [5] = blockers of polyQ-driven CASP3 activation – cell-based (AID 1583); conditions: polyglutamine-induced caspase-3 activation, cell assay; stronger effect = higher value;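 tested at 10 µM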
# [6] = yeast 75Q aggregation reduction – 75Q-TubU reporter (AID 1593); conditions: Yeast 75Q polyglutamine aggregation reporter
# [7] = restoration of touch response, mutant HTT neurons – whole organism, C. elegans mechanosensory neurons, N-terminal huntingtin (AID 1599); conditions: C. elegans polyQ-huntingtin mechanosensory neurons, stronger effect = higher value
# [8] = blockers of cytochrome c efflux from mitochondria – biochemical, purified mitochondria (AID 1603); conditions: stronger effect = lower value;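 note: mouse liver mitochondria challenged with calcium chloride; signal normalized to the plate average as 100%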
# [9] = polyglutamine aggregate formation blockers (AID 1604); conditions: polyglutamine-induced protein aggregation inhibition assay; stronger effect = higher value; tested at 2.5 µM
# [10] = glutamate transport activators, MN-1 cells, MN-1 cell line (AID 1612); conditions: MN-1 motor neuron cells, stronger effect = higher value;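 note: tested at 1 µM final; 0% = mean of DMSO vehicle wells on each plate; positive means more glutamate uptake than control and negative means less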
# [11] = GFP-Q80 aggregate reduction, neuronal-like cells, cell-based, NGF-treated PC12, GFPQ80 (AID 1614); conditions: PC12 NGF-treated GFP-polyQ80 inclusion reduction;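 note: lower means fewer inclusions and 0 means no inclusions at all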
# [12] = 75Q-TubH aggregate inhibition, S. cerevisiae, yeast (AID 1616); conditions: S. cerevisiae 75Q-TubH polyglutamine aggregation suppression; stronger effect = higher value
# [13] = drug combination growth inhibition, ovarian cancer – cell-based, oncology-focused library, rucaparib conditional, profiling panel (AID 1508598); conditions: patient-derived ovarian cancer cells, CellTiter-Glo viability, 144 h, stronger effect = lower value
# [14] = tested on: Hepatitis C virus NS3 helicase; experiment: blockers of NS3h binding to ssDNA – biochemical, fluorescence polarization, LOPAC1280 library, primary screen (AID 687035; in the data active = inhibition above about 37%); conditions: Purified HCV NS3 helicase, Cy5-dT15 ssDNA binding fluorescence polarization; stronger effect = higher value; concentration not given here
# [15] = compounds altering Cy5-DNA-NS3h complex signal – biochemical, LOPAC1280, artefact control for HCV NS3 helicase inhibitor project (AID 687037; call rule not given here); conditions: Cy5-DNA-NS3h complex fluorescence interference counterscreen
# [16] = MELAS cybrid survival, CellTiter-Glo 48 h, stronger effect = higher value
# [17] = Rieske KO mouse fibroblast survival, CellTiter-Glo 72 h
smiles,measurement,setting,value
CCNC(=O)[C@@H]1O[C@H](n2cnc3c(N)ncnc32)C(O)[C@@H]1O (stereo not given in full),fold fluorescence,[1],4.97 [at 162.2 µM] (inactive)
CC(C)NC[C@H](O)c1ccc(N)c(C#N)c1,fold fluorescence,[1],4.74 [at 228 µM] (inactive)
CCCCCCCCCCCCCCCC(=O)OC[C@@H](COP(=O)([O-])OCC[N+](C)(C)C)OC(C)=O,fold fluorescence,[1],4.75 (inactive)
CNc1ccc2oc(C[C@H]3OC4(CC[C@H]3C)O[C@@H](C(C)C(=O)c3ccc[nH]3)[C@@H](C)C[C@@H]4C)nc2c1C(=O)O (stereo not given in full),fold fluorescence,[1],5.79 [at 95.5 µM] (inactive)
CCCCCCCCCCCCCCCCOC[C@H](O)COP(=O)([O-])OCC[N+](C)(C)C,fold fluorescence,[1],3.83 (inactive)
CN1CCN(C(=O)OC2c3nccnc3C(=O)N2c2ccc(Cl)cn2)CC1 (stereo not given),period change,[2],-0.19 h (inactive)
same,z-score,[3]; [16],-0.0147 (inactive)
same,z-score,[3]; [17],0.36
N#CCCN,outcome,[4],inactive
C=CCC1(CC(C)C)C(=O)NC(=O)NC1=O,inhibition,[5],-3.41%
same,score,[6],0.97
same,rescue above control,[7],1.21
same,cytochrome c release ratio,[8],0.94
same,inhibition of aggregation,[9],7.48%
same,glutamate uptake change,[10],5.4%
same,inclusion score,[11],2
same,aggregation suppression score,[12],1.15
same,z-score,[3]; [16],0.0849 (inactive)
same,z-score,[3]; [17],0.0147
COC1=CC(=O)O[C@H](/C=C/c2ccccc2)C1,fold fluorescence,[1],3.69 [at 217.1 µM] (inactive)
C=C1C(=O)O[C@H]2C[C@H](C)[C@H]3C=CC(=O)[C@]3(C)[C@H](O)[C@@H]12,fold fluorescence,[1],9.09 [at 190.6 µM] (inactive)
C=C1[C@@H](C)[C@H]2[C@H](Cc3ccccc3)NC(=O)[C@]23[C@H](OC(C)=O)/C=C/[C@](C)(O)C(=O)[C@@H](C)C/C=C/[C@H]3[C@@H]1O,fold fluorescence,[1],11.8 [at 98.5 µM] (inactive)
CC(C)[C@@]12O[C@@H]1[C@@H]1O[C@]13[C@]1(O[C@@H]1C[C@@H]1C4=C(CC[C@@]13C)C(=O)OC4)[C@@H]2O,viability,"[13]; at 0.000305 µM, OCI-C5x cells, with rucaparib 10 µM, 100% = cells with rucaparib alone",33.2% (active)
same,viability,"[13]; at 0.000305 µM, OCI-C5x cells, without rucaparib",23.2% (active)
same,viability,"[13]; at 0.000305 µM, OCI-P5x cells, with rucaparib 20 µM, 100% = cells with rucaparib alone",11.8% (active)
same,viability,"[13]; at 0.000305 µM, OCI-P5x cells, without rucaparib",6.41% (active)
same,viability,"[13]; at 0.00122 µM, OCI-C5x cells, with rucaparib 10 µM, 100% = cells with rucaparib alone",19.5% (active)
same,viability,"[13]; at 0.00122 µM, OCI-C5x cells, without rucaparib",15.4% (active)
same,viability,"[13]; at 0.00122 µM, OCI-P5x cells, with rucaparib 20 µM, 100% = cells with rucaparib alone",12.6% (active)
same,viability,"[13]; at 0.00122 µM, OCI-P5x cells, without rucaparib",7.08% (active)
same,viability,"[13]; at 0.00488 µM, OCI-C5x cells, with rucaparib 10 µM, 100% = cells with rucaparib alone",8% (active)
same,viability,"[13]; at 0.00488 µM, OCI-C5x cells, without rucaparib",7.6% (active)
same,viability,"[13]; at 0.00488 µM, OCI-P5x cells, with rucaparib 20 µM, 100% = cells with rucaparib alone",13.9% (active)
same,viability,"[13]; at 0.00488 µM, OCI-P5x cells, without rucaparib",8.9% (active)
same,viability,"[13]; at 0.0195 µM, OCI-C5x cells, with rucaparib 10 µM, 100% = cells with rucaparib alone",10.1% (active)
same,viability,"[13]; at 0.0195 µM, OCI-C5x cells, without rucaparib",8.03% (active)
same,viability,"[13]; at 0.0195 µM, OCI-P5x cells, with rucaparib 20 µM, 100% = cells with rucaparib alone",12.6% (active)
same,viability,"[13]; at 0.0195 µM, OCI-P5x cells, without rucaparib",8.76% (active)
same,viability,"[13]; at 0.0781 µM, OCI-C5x cells, with rucaparib 10 µM, 100% = cells with rucaparib alone",9.57% (active)
same,viability,"[13]; at 0.0781 µM, OCI-C5x cells, without rucaparib",9.36% (active)
same,viability,"[13]; at 0.0781 µM, OCI-P5x cells, with rucaparib 20 µM, 100% = cells with rucaparib alone",11.1% (active)
same,viability,"[13]; at 0.0781 µM, OCI-P5x cells, without rucaparib",9.41% (active)
same,viability,"[13]; at 0.313 µM, OCI-C5x cells, with rucaparib 10 µM, 100% = cells with rucaparib alone",9.16% (active)
same,viability,"[13]; at 0.313 µM, OCI-C5x cells, without rucaparib",10.5% (active)
same,viability,"[13]; at 0.313 µM, OCI-P5x cells, with rucaparib 20 µM, 100% = cells with rucaparib alone",12.1% (active)
same,viability,"[13]; at 0.313 µM, OCI-P5x cells, without rucaparib",8.22% (active)
same,viability,"[13]; at 1.25 µM, OCI-C5x cells, with rucaparib 10 µM, 100% = cells with rucaparib alone",9.48% (active)
same,viability,"[13]; at 1.25 µM, OCI-C5x cells, without rucaparib",10% (active)
same,viability,"[13]; at 1.25 µM, OCI-P5x cells, with rucaparib 20 µM, 100% = cells with rucaparib alone",9.34% (active)
same,viability,"[13]; at 1.25 µM, OCI-P5x cells, without rucaparib",8.5% (active)
same,viability,"[13]; at 5 µM, OCI-C5x cells, with rucaparib 10 µM, 100% = cells with rucaparib alone",9.2% (active)
same,viability,"[13]; at 5 µM, OCI-C5x cells, without rucaparib",8.72% (active)
same,viability,"[13]; at 5 µM, OCI-P5x cells, with rucaparib 20 µM, 100% = cells with rucaparib alone",10.3% (active)
same,viability,"[13]; at 5 µM, OCI-P5x cells, without rucaparib",6.87% (active)
CC(CCC(=O)O)CC(C)CC(C)C(=O)/C=C(\O)C(C)CC(C)C/C=C/C(C)C(O)C(C)C(O)CC1CCC(C)(C2CCC(C)(C(C)O)O2)O1 (stereo not given),fold fluorescence,[1],5.45 [at 70.5 µM] (inactive)
C[C@H]1C2Cc3ccc(O)cc3[C@@]1(C)CCN2CC1CC1,inhibition,[14],0% (inactive)
same,fluorescence ratio (interference),[15],1 (inactive)
same,outcome,[4],inactive
CN1C(=O)[C@@]23CC4=CC=C[C@@H](O)[C@@H]4N2C(=O)[C@]1(CO)SS3,fold fluorescence,[1],7.1 [at 153.2 µM] (inactive)
C=C(C)[C@@H]1O[C@@H]2CC[C@]3(C)[C@](O)(CC[C@@H]4[C@H]5OC(C)(C)[C@@H]6C[C@H]7C(=C)Cc8c(Cl)cc9[nH]c(c5c9c8[C@]76O)[C@]43C)[C@@]23O[C@H]3[C@@H]1O,fold fluorescence,[1],6.21 [at 78.8 µM] (inactive)
CC(=O)NC1C(OC2OC(CC(O)C3OC(n4ccc(=O)[nH]c4=O)C(O)C3O)C(O)C(O)C2NC(=O)/C=C\CC(C)C)OC(CO)C(O)C1O (stereo not given),fold fluorescence,[1],7.24 [at 69.6 µM] (inactive)
O=C1CS[C@@H](c2ccccc2Cl)c2cc(Cl)ccc2N1,fold fluorescence,[1],10.4 [at 154.2 µM] (inactive)
N[C@H]1CCc2cc(O)c(O)cc2C1,fold fluorescence,[1],4.25 [at 279 µM] (inactive)
C=C1[C@@H](O)C2O[C@@]3(CCC2O[C@@H]1C(O)C[C@H](C)C1O[C@@]2(CCCCO2)CC[C@H]1C)CC[C@@H](/C=C/[C@@H](C)[C@@H]1CC(C)=C[C@@]2(O[C@H](C[C@@](C)(O)C(=O)O)CCC2O)O1)O3 (stereo not given in full),fold fluorescence,[1],14.3 [at 6.2 µM] (inactive)
C/C1=C/C(=O)O[C@H]2C[C@H](CC[C@@H](C)/C=C\CC1)O[C@](O)([C@H]1CSC(=O)N1)C2,fold fluorescence,[1],6.99 [at 126.4 µM] (inactive)
